Source: PubChem
PfG6PD inh: PfG6PD (Plasmodium falciparum) enzyme inhibition | 350,000 compounds, 0.78% hits | inhibition, % at 20 µM | PfGluPho enzyme, NADPH resazurin-diaphorase fluorescence | AID 504690;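 active = inhibition reaching at least a set limit at 20 µM in the primary screen, cut at about 59% in these data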;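 also: 0% = DMSO wells with substrate and 100% = DMSO wells lacking glucose-6-phosphate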
A3G deaminase: blocks human APOBEC3G single-stranded DNA deamination. recombinant A3G, ssDNA deamination FAM/TAMRA fluorescence. inhibition, % at 20 µM. Q9HC16. 330,000 compounds, 0.28% hits. AID 493012;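 active = inhibition of at least 40% at 20 µM, with no more than 30% in the related APOBEC3A deaminase screen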;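 also: plate controls were DMSO wells with A3G for no effect and wells lacking A3G enzyme for full effect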
Target sequence (Q9HC16 whole entry, looked up): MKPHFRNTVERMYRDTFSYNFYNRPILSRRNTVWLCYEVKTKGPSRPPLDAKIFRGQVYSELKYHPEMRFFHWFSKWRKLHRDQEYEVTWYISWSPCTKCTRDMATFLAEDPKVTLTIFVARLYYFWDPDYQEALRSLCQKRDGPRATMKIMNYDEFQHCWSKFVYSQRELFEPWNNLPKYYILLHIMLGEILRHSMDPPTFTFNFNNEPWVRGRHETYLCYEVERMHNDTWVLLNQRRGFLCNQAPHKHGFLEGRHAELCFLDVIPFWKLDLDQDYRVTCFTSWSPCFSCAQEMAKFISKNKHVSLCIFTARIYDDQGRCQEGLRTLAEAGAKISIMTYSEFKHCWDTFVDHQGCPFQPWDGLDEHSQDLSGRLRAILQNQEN
CR mimetic SO: yeast age-related superoxide inhibition as caloric restriction mimetic. S. cerevisiae aged cells, superoxide DHE fluorescence; stronger effect = lower value. superoxide response (% of plate mean), % at 10 µM. 330,000 compounds, 0.18% hits. AID 2690;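 active = superoxide response under a set limit, about three screen SD below normal, cut at about 65% in these data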;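 also: yeast aged for seven days with compound at 30 °C before DHE staining; 100% = average MFI of all compound-treated wells on the plate with controls excluded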
A3A deaminase: blocks human APOBEC3A ssDNA deamination | P31941 | recombinant A3A, FAM/TAMRA ssDNA deamination fluorescence | inhibition, % at 20 µM | 330,000 compounds, 0.41% hits | AID 493011;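 active = at least 40% inhibition at 20 µM here, with at most 30% in a related deaminase screen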;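 also: plate controls were A3A with DMSO for no effect and wells lacking A3A enzyme for full effect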
Target sequence (P31941 whole entry, looked up): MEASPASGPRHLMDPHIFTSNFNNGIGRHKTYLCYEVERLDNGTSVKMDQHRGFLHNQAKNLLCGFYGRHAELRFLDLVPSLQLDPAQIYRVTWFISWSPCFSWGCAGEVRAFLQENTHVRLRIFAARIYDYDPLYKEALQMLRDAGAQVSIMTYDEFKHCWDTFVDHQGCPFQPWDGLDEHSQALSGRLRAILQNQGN
M18AAP inhibitor: blocks P. falciparum M18 aspartyl aminopeptidase | recombinant PfM18AAP, H-Glu-NHMec fluorogenic cleavage | inhibition, % at 7.35 µM | 290,000 compounds, 1.2% hits;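 active = inhibition above the campaign mean inhibition over all tested compounds plus 3 SD, cut at about 28% in these data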;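 also: 0% = plate median of test compound wells and 100% = 2 mM ZnCl2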
PfGluPho conf: PfG6PD inhibition, single-dose confirmed; shares compounds with PfG6PD inh; 2,400 compounds, 34% hits; inhibition, % at 20 µM; recombinant PfGluPho, NADPH-diaphorase-resazurin fluorescence;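 active = inhibition of at least 50% at 20 µM in any single replicate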;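 also: 0% = DMSO with substrate and 100% = DMSO lacking glucose-6-phosphate substrate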
Diaphorase 10uM: counter-screen for P. falciparum G6PD inhibitors: diaphorase inhibitors, oxidizers; shares compounds with PfG6PD inh; diaphorase-coupled resazurin reduction, fluorescence, NADPH 10 uM; inhibition, % at 20 µM; 820 compounds, 39% hits; AID 504862;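 active = average inhibition reaching 50% or more with the compound at 20 µM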;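 also: resorufin red fluorescence formed as diaphorase reduces resazurin using NADPH; 0% = DMSO with enzyme and 100% = DMSO without enzyme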
Diaphorase 30uM: diaphorase inhibition or oxidation at 30 uM NADPH | shares compounds with PfG6PD inh | Diaphorase/resazurin coupled assay, resorufin fluorescence | inhibition, % at 20 µM | 820 compounds, 29% hits | AID 504863;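 active = inhibition averaging 50% or more, tested at 20 µM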;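 also: 0% = DMSO with enzyme and 100% = DMSO wells lacking diaphorase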
* hit, by the source's call; / = no result given. In the library only some 2.4% were active in any assay of this set; here they are far more common.

SMILES	PfG6PD inh	A3G deaminase	CR mimetic SO	A3A deaminase	M18AAP inhibitor	PfGluPho conf	others
COc1cccc(CNC(=O)c2cc3c(cc2Cl)N2CCCCCC2=NS3(=O)=O)c1	13.1	-9.9	93.6	-1.9	/	/
Cc1ccc(-c2ccc(C(=O)NCc3ccc(Cl)cc3)o2)c2ccccc12	60.9*	-6.5	103.8	-2.7	-12.9	4.0
Cn1cc(S(=O)(=O)Cc2ccc(F)cc2)c2ccccc21	102.6*	-8.2	83.1	-8.2	-4.9	62.3*	Diaphorase 10uM=68.9*;Diaphorase 30uM=51.1*
COc1ccccc1NC(=O)Nc1nn(C)c2cccc(N(C)C)c12	64.1*	-4.6	100.3	-2.0	4.6	21.4
COc1ccc(NC(=O)c2ccc(-c3ccccc3Cl)o2)cc1	64.6*	-1.2	94.7	-0.2	3.1	12.7
C/C(=N\NC(=O)c1nnn(-c2nonc2N)c1-c1ccccc1)c1ccco1	-5.9	-8.0	132.6	-2.8	1.5	/
CCOCC(=O)Nc1cc(Cl)ccc1C	16.5	-3.7	95.4	-2.7	-8.2	/
CCN(CC(=O)Nc1ccc(OC)cc1)C(=O)Cc1ccsc1	23.5	-4.7	95.3	-3.7	/	/
Cc1cccc(NC(=O)c2cc3ccccc3o2)c1	65.0*	4.4	106.6	0.5	2.9	14.2
O=C(Nc1ccc(-n2cccn2)cc1)C1CCCCN1Cc1cccc2c1OCO2 (stereo unspecified)	4.5	-10.4	80.0	-4.8	-11.2	/
Cc1ccc(S(=O)(=O)C=CS(=O)(=O)c2ccc(C)cc2)cc1	112.6*	/	/	/	/	93.1*	Diaphorase 10uM=-3.0;Diaphorase 30uM=-1.0
Cc1nn(-c2ccccc2)c(Cl)c1/C=N/Nc1nc2ccccc2n1C	101.5*	-6.5	86.0	1.0	19.1	46.9*	Diaphorase 10uM=36.9;Diaphorase 30uM=38.0
N#CC1=C2SCN(Cc3ccco3)CN2C(=O)CC1c1ccc(Cl)cc1 (stereo unspecified)	54.2	-3.4	101.6	2.1	27.5	/
O=C(CN1CCCCCC1)Nc1ccc(F)c(F)c1	-16.4	-4.1	99.6	2.0	-1.7	/
O=C(Nc1cccc([N+](=O)[O-])c1)c1ccc2ccccc2c1O	77.6*	6.1	97.9	18.7	1.5	8.2
CC1(OC(=O)C2CCCC2)C(=O)C=C2C=C(c3ccsc3)N(Cc3ccc4c(c3)OCO4)C=C2C1=O (stereo unspecified)	61.0*	-5.4	96.5	0.2	/	52.7*	Diaphorase 10uM=8.5;Diaphorase 30uM=2.9
Cc1cccn2c(=O)c3cc(C(=O)NC4CCCC4)c(=N)n(Cc4ccc(F)cc4)c3nc12	63.5*	-5.5	148.7	-5.4	5.1	-9.7
COc1cccc(OC)c1C(=O)OCC(=O)N(c1ccccc1)C1CCCCC1	-9.8	4.4	99.2	-2.3	/	/
CCC(C)[C@H]1COCCS(=O)(=O)N1Cc1ccccc1 (stereo partly specified)	-7.1	-8.9	90.2	-2.9	7.5	/
Cc1ccc(/C=C/C(=O)N2CCN(S(=O)(=O)c3ccc(C)c(C)c3)CC2)o1	62.2*	-5.5	97.4	1.7	-109.3	50.2*	Diaphorase 10uM=-19.0;Diaphorase 30uM=-23.0
Cc1c(Cl)c([N+](=O)[O-])nn1Cc1ccc(C(=O)N/N=C\c2cccc(Br)c2)o1	104.8*	-6.3	117.7	-1.1	0.2	61.0*	Diaphorase 10uM=61.4*;Diaphorase 30uM=49.3
CSCC[C@H](NC(=O)OC(C)(C)C)C(=O)N1CCC(C(=O)N[C@@H](C)C(=O)NC(C)c2ccccc2)CC1 (stereo partly specified)	-9.6	-4.5	103.6	0.9	-0.9	/
S=C1Nc2ccccc2CS1	3.6	/	/	/	/	/
COc1cccc(/C=N/NC(=O)CCCc2ccc(OC)c(C)c2)c1	77.3*	-0.4	113.8	0.6	2.3	23.4
Cc1ccc(C2(c3ccc(C)cc3)CC2C(=O)Nc2ccc([N+](=O)[O-])cc2O)cc1 (stereo unspecified)	92.5*	1.3	91.8	4.9	-1.8	19.1
SMILES	PfG6PD inh	A3G deaminase	CR mimetic SO	A3A deaminase	M18AAP inhibitor	PfGluPho conf	others
COc1cc(NC2CCCCC2O)c2nc(-c3ccc(Cl)cc3)ccc2c1 (stereo unspecified)	61.2*	-9.3	118.0	-2.2	14.8	41.7
Clc1ccc(NCc2ccsc2)cc1	/	-5.2	99.6	-6.5	3.0	/
C=CCSc1nnc(NC(=O)c2ccc(Cl)nc2)s1	82.2*	-6.6	95.7	-3.0	-11.2	77.9*	Diaphorase 10uM=71.8*;Diaphorase 30uM=49.2
CCC(C)(C)NC(=O)c1ccc(S(=O)(=O)N2CCCCCC2)cc1	-11.6	-2.7	106.7	-0.4	-9.8	/
O=C(CSc1ccccn1)N1CCNC1=O	10.0	-0.8	92.3	0.1	/	/
CCOC(=O)N1CCN(S(=O)(=O)N2CCCC(C(=O)NCCc3ccc(OCC)c(OCC)c3)C2)CC1 (stereo unspecified)	-18.0	-1.8	101.0	-4.0	2.3	/
O=[N+]([O-])c1ccc(Oc2cccc3cccnc23)c(Cl)c1	111.0*	-7.3	85.7	-2.6	2.2	79.7*	Diaphorase 10uM=72.2*;Diaphorase 30uM=60.3*
C(=C\c1ccccc1)/C=N/Nc1nc2ccccc2s1	23.6	-4.4	100.0	-2.4	5.0	/
N#CC1=C(N)Oc2n[nH]c(-c3ccccc3)c2C1c1cccnc1 (stereo unspecified)	15.3	-4.4	100.7	-3.1	4.4	/
COc1ccc(CCNc2nc(C)c(C(C)=O)s2)cc1OC	61.0*	0.1	96.8	-1.4	15.4	20.0
CN(C)c1ccc(Cc2cc3c(O)ccc(O)c3cc(Cc3ccc(N(C)C)cc3)c2=O)cc1	113.3*	/	/	/	/	83.5*	Diaphorase 10uM=11.1;Diaphorase 30uM=3.7
CC(OC(=O)C1CCCCC1)C(=O)Nc1ccc(S(N)(=O)=O)cc1 (stereo unspecified)	4.0	-3.7	108.0	-3.0	/	/
COc1ccc(OC)c(CN2CCN(C(=O)c3ccc(S(=O)(=O)Nc4ccccc4F)cc3)CC2)c1	-15.1	-2.9	80.0	0.5	/	/
CCOCCCn1c(=N)c(C(N)=S)cc2c(=O)n3cccc(C)c3nc21	63.8*	8.5	100.3	7.2	-3.5	7.5
O=C(O)c1cccc(CN2C(=O)SC(Nc3ccccc3)C2=O)c1 (stereo unspecified)	14.3	-1.9	103.6	-2.4	-1.1	/
Nc1nc2ccccc2nc1N	-7.6	-5.4	97.2	-2.3	1.7	/
CCc1noc(C)c1C(=O)Nc1cc(Cl)ccc1N1CCOCC1	3.5	-7.6	106.5	-1.5	/	/
O=C(Nc1cccc(F)c1)c1ccc(-c2ccccc2Cl)o1	78.8*	-9.2	97.0	-1.5	-4.2	-6.9
O=C(Nc1sc2c(c1C(=O)O)CCCC2)c1ccc(F)cc1	92.6*	-9.5	122.8	3.3	-1.4	73.0*	Diaphorase 10uM=55.3*;Diaphorase 30uM=54.6*
N#Cc1ccsc1NC(=O)CN1CCN(c2ccccn2)CC1	-13.5	-6.4	93.0	-0.8	2.1	/
CCn1c(SCC(=O)Nc2ccc(F)cc2)nnc1-c1cnccn1	87.5*	-3.8	113.6	-0.4	-5.1	36.2
CC1(OC(=O)C2CCCC2)C(=O)C=C2C=C(c3ccsc3)N(CC3CC3)C=C2C1=O (stereo unspecified)	67.8*	-0.5	104.7	2.8	/	49.8*	Diaphorase 10uM=12.0;Diaphorase 30uM=14.4
CCCCC(=O)N/N=C/c1ccc(Sc2cccc3cccnc23)o1	68.1*	-3.5	99.4	0.6	-7.9	28.6
C[C@H](CO)N1C[C@H](C)[C@@H](CN(C)C(=O)Nc2ccc(C(F)(F)F)cc2)Oc2c(cccc2N(C)C)C1=O	82.0*	-2.3	96.2	-0.8	/	64.2*	Diaphorase 10uM=53.5*;Diaphorase 30uM=47.9
